# HT1080NT lethal: qHTS for induction of synthetic lethality in tumor cells producing 2HG: qHTS for the HT-1080-NT fibrosarcoma cell line | HT-1080-NT fibrosarcoma viability, CellTiter-Glo ATP luminescence, 48 h | Potency, µM (titrated, usually from 46.1 µM), usual class: cytotoxic | 1.6% of 360,000 active;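 also: NT is the 2HG producing partner of a matched IDH1 knockdown line; nearly all actives have a fitted effect of over 55% in size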
#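 Toxicity toward the 2HG-producing NT line was scored as %Activity, normalised to DMSO and no-cell wells, from CellTiter-Glo luminescence after 48 hours' treatment.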
# DT40 TDP1 no CPT: qHTS for Inhibitors of human tyrosyl-DNA phosphodiesterase 1 (TDP1): qHTS in cells in absence of CPT. DT40 Tdp1-/- hTDP1 cells, no CPT, ATP luminescence, 48 h. Potency, µM (titrated, usually from 46.2 µM), most hits filed as inhibitors. 15% of 420,000 active; also: nearly all actives have a fitted effect of over 55% in size
#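 Readout: luminescence from CellTiter-Glo after 30 min in the dark at RT. Cells: DT40 Tdp1-/- with stable hTDP1, 400/well. Exposure: compounds alone, ≥48 hr, 37 °C.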
# HT1080 IDH1KD tx: qHTS for induction of synthetic lethality in tumor cells producing 2HG: qHTS for the HT-1080-IDH1KD cell line. HT-1080 IDH1 knockdown viability, ATP luminescence, 48 h. Potency, µM (series often up to 46.1 µM), actives largely listed as cytotoxic. 2% of 360,000 active
#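 Luminescent ATP read-out (CellTiter-Glo, 10 min at room temperature) after 48 h compound exposure at 37 °C gave viability of IDH1-knockdown HT-1080 cells. Activity was normalised to DMSO and cell-free wells, then fitted as concentration-response curves.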
# IL-1B inflam inh: qHTS for Inhibitors of Inflammasome Signaling: IL-1-beta AlphaLISA Primary Screen | THP-1 LPS/ATP IL-1B secretion, AlphaLISA, 16 h; active compounds read low | activity change, % at 57.5 µM | 4.7% of 360,000 active; in the data active = activity change below about -50%; inconclusive = mostly about -30% to -49%
#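 Secreted IL-1B measured by AlphaLISA bead assay after 16 h compound exposure of THP-1 cells; compounds (final up to 57.5 uM) added 1 h before LPS (250 ng/mL) and ATP (1.25 mM) stimulation; lower signal means less secretion.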
# DT40 TDP1 CPT: qHTS for Inhibitors of human tyrosyl-DNA phosphodiesterase 1 (TDP1): qHTS in cells in presence of CPT. chicken DT40 Tdp1-/-;hTDP1 cells + 20 nM CPT, ATP luminescence, 48 h. Potency, µM (highest dose often 46.2 µM), actives largely listed as inhibitors. 12% of 420,000 active; also: nearly all actives have a fitted effect of over 55% in size
#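 Chicken DT40 Tdp1-/- cells stably complemented with human TDP1 were seeded at 400 cells/well in medium containing 20 nM camptothecin, exposed to pin-transferred compounds, and grown at 37 °C for at least 48 hr. Viability was read as ATP luminescence.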
# 12-LOX inh: Primary qHTS assay for inhibitors of human arachidonate 12S-lipoxygenase (ALOX12): Round 2. purified 12hLO, xylenol orange hydroperoxide absorbance. Potency, µM (titrated, usually from 108 µM), usual class: inhibitors. 1.1% of 580,000 active
# Target sequence (P18054 whole entry, looked up): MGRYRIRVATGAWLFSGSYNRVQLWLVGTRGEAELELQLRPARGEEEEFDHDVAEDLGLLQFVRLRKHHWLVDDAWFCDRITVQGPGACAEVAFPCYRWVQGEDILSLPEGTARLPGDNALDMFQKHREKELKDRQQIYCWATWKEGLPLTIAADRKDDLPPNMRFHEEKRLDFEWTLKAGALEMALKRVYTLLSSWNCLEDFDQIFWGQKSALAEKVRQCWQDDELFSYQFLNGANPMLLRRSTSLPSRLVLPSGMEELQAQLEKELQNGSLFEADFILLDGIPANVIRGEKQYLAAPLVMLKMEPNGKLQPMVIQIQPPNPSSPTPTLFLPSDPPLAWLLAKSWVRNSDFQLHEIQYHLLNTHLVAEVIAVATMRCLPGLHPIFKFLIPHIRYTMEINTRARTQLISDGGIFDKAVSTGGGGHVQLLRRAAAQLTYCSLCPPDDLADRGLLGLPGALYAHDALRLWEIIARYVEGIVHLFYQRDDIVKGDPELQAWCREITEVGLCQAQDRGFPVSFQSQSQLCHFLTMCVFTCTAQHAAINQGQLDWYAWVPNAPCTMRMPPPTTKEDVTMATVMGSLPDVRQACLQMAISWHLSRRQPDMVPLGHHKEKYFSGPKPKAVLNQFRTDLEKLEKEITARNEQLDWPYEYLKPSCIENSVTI
#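 Hydroperoxide product was detected by ferrous iron/xylenol orange as the 573 to 405 nm absorbance ratio. Arachidonic acid at 40 uM (final) was turned over for 30 min at room temperature by 150 nM human 12hLO, pH 7.0 Hepes buffer, after 15 min compound preincubation.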
# Numbers stand for hits; 0 = inactive; ? = inconclusive; - = no result given. The sample as a whole holds a higher share of hits than the screen did. Unless noted, calls follow the shape of the dose curve; as a rule, active = well fitted curve in the direction sought with a large enough effect; inconclusive = small, poorly fitted or top-dose-only effect, or another doubt; inactive = no such curve, though single readings can be large; an effect the other way counts as inactive or inconclusive.
SMILES,HT1080NT lethal,DT40 TDP1 no CPT,HT1080 IDH1KD tx,IL-1B inflam inh,DT40 TDP1 CPT,12-LOX inh
O=C(/C=C/c1ccccc1)c1ccc2ccccc2c1O,-,-,-,-,-,0
Cc1csc(=Nc2ccc(S(=O)(=O)N3CCOCC3)cc2)n1Cc1ccco1,0,23.1µM,0,0,23.1µM,0
COc1ccccc1Cn1c(=S)[nH]c2cc(C(=O)NCCN(C)C)ccc2c1=O,0,0,0,-56.0,?,0
O=C1N=C(N2CCN(c3ccccc3)CC2)S/C1=C\c1cn[nH]c1-c1ccccc1,0,13µM,0,0,20.6µM,0
C[C@@H]1COC(=O)[C@H](CC(=O)OC(C)(C)C)C/C=C\C[C@H](CC(=O)N(CCO)Cc2ccccc2)C(=O)N1,0,0,0,0,0,?
COc1ccc(C(=O)OCC(=O)NC2CC2)cc1[N+](=O)[O-],0,0,0,0,0,0
O=C(COc1ccccc1)N1CCN(c2ccc([N+](=O)[O-])c(N3CCCCC3)c2)CC1,0,?,0,-53,?,0
O=C(N/N=C/c1cn(-c2ccccc2)nc1-c1ccc(F)cc1)c1ccc(Br)o1,0,23µM,0,-56,21µM,0
COc1ccccc1NC(=O)COc1ccccc1C(=O)c1cnn(-c2ccccc2)c1,0,23µM,0,0,21µM,0
CN1c2cccnc2CN(Cc2ccc(OC(F)(F)F)cc2)CC[C@H]1CO,-,-,-,-,-,0
Cc1nn(-c2ccccc2)c(Cl)c1/C=N/Nc1nc2ccccc2[nH]1,?,0,?,0,?,0
COc1ccccc1CNc1nc2cc(-c3ccccc3C)sc2c(=O)n1C,?,23µM,?,0,?,0
CCOc1ccc(NS(=O)(=O)c2ccc3[nH]cc(C(=O)NC4CCCC4)c(=O)c3c2)cc1,-,0,-,-,0,?
COC(=O)c1ccccc1NC(=O)c1ccc(COc2ccccc2)o1,0,?,0,0,?,?
CC1CC(C)CN(S(=O)(=O)c2cccc(C(=O)N3CCN(c4ccc(F)cc4)CC3)c2)C1 (stereo not drawn),0,20.6µM,0,0,?,0
O=C(CN1CC(=O)Oc2ccccc21)OCC(=O)c1ccc(Br)cc1,0,?,0,0,20.6µM,0
Cc1[nH]c2ccccc2c1SCCNC(=O)c1ccncc1,-,-,-,-,-,0
CCCCOC(=O)n1c(=S)oc2cc(Cl)ccc21,0,23µM,0,?,8.2µM,0
O=C(CNCc1ccccc1)Nc1cccc(Cl)c1Cl,0,0,0,0,0,0
CCN(CC)S(=O)(=O)c1cccc(C(=O)Nc2cc3oc4ccccc4c3cc2OC)c1,0,18µM,0,0,16µM,0
Cc1ccc(-c2cc(C(=O)O)c3ccccc3n2)o1,-,-,-,-,-,11µM
C#CCOc1ccc(-c2nnc(Nc3ccc(NC(C)=O)cc3)c3ccccc23)cc1,-,16µM,-,-,?,0
Fc1ccc(-[n+]2nc(Nc3ccccc3)sc2-c2c3ccccc3cc3ccccc23)cc1,20.6µM,3.66µM,23.1µM,-89.4,5.8µM,?
COc1ccc(/C=C/C(=O)c2cc3c(cc2N)OCO3)cc1,?,23µM,?,0,?,35µM
CCCc1nc2n(n1)C1(CCCCC1)[C@@H]1CCCC[C@@H]1N2C(=O)CC,-,-,-,-,-,0
NS(=O)(=O)c1ccc(CCNCc2ccccc2OCc2ccc(F)cc2)cc1,?,21µM,?,-90,?,0
